Screens from PubChem BioAssay.
KDM5B inhibitor = blocks human KDM5B histone demethylase activity; Q9UGL1; KDM5B demethylase, FDH-coupled NADH fluorescence (FDH is formaldehyde dehydrogenase); Potency, µM (titrated, usually from 57.7 µM), usual class: inhibitors; 220,000 tested, 2.6% active; active = well fitted inhibition curve with a large enough effect; also: 0% is about no effect; nearly all actives have a fitted effect of over 70% in size
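Inhibition is measured as reduced NADH fluorescence generation from FDH coupling to formaldehyde release. Truncated KDM5BΔAP at 200 nM final acts on H3K4me3 peptide (12.5 µM in substrate mix) in pH 7.5 HEPES buffer with Tween-20, 30 min, room temperature.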
Starred values were filed as active, the others as inactive; i = inactive; ! = not active in a repeat. This is one part of a sample in which hits are shown more often than they occur. Potency is read from the fitted curve at half-maximal effect.

SMILES | KDM5B inhibitor
Cc1nn(C)c2nc(C3CC3)cc(C(=O)N3CCN(c4ncccn4)CC3)c12 | i
O=C(CSc1nc(C(F)(F)F)nc2ccccc12)Nc1ccc(O)cc1 | i
Cc1cc(NC(=O)COc2c(Cl)cccc2Cl)n(C)n1 | i
COCC(=O)Nc1ccc(-c2c(-c3cccc(OC)c3)nn(-c3ccccc3)c2OC(C)=O)cc1 | 28µM*
Cc1ccc(-c2cc(C(=O)Nc3nncs3)c3ccccc3n2)c(C)c1 | i
COc1ccc(-c2nnc3ccc(NCCc4ccccc4)nn23)nc1 | i
CCCOc1ccccc1C(C)N (centres undefined) | i
CCn1c(=O)c(-c2noc(C(=O)N3CCCCC3)n2)nn(-c2ccc(C)cc2)c1=O | i
O=C(NCCN1CCC(Cc2ccccc2)CC1)C1(CCO)CC12CCOCC2 (centres undefined) | i
COCCN(C)C(=O)C1(C)CN(Cc2ccccc2)Cc2ccc(NCC(C)C)nc21 (centres undefined) | 32µM*
O=C(c1cc(C2CC2)nc2onc(C3CCCNC3)c12)N1CCC(F)CC1 (centres undefined) | i
COc1ccc(C(=O)NCC2Cn3cccc3C(=O)N2CC(C)C)cc1 (centres undefined) | i
CCCCNC(=O)c1ccc2c(c1)n(Cc1cccc(OC)c1)c(=O)c1ccnn12 | 35µM*
Cc1cccc(CN2CCN(C(=O)c3cnc4ccccn4c3=O)CC2=O)c1 | 32µM*
CN(CC(=O)Nc1nc(-c2ccccc2)cs1)CC(=O)Nc1ccccc1C(F)(F)F | i
Cc1ccc(-c2ccc3nnc(CNC(=O)c4cccnc4)n3n2)cc1 | 32µM*
CCCC(=O)N1Cc2ccccc2CC2(CCCCN2C)C1 (centres undefined) | i
CC(=O)c1cc(C(=O)NCc2cccnc2N(C)Cc2ccccc2)cs1 | i
COCCN(C)C[C@@H]1CN(c2cc(C)c3ccc(SC)cc3n2)C[C@@H]1CO | 28µM*
COc1ccc(C(=O)N2CCCN(c3cc(-c4ccccc4)[nH]n3)CC2)c(C)c1 | i
NS(=O)(=O)c1ccc(CCNC(=O)c2cc3n(n2)CC(c2ccc(Cl)cc2)OC3)cc1 (centres undefined) | i
CCn1c(=O)c2ccnn2c2ccc(C(=O)Nc3ccc(C)c(F)c3)cc21 | 8.9µM*
Brc1ccc(-c2noc(-c3ccc4c(c3)OCO4)n2)o1 | i
CN(C)c1cccc(C(=O)Nc2ncc(-c3cnn(C)c3)c3c2OCC3)c1 | i
CNC(=O)NC(=O)CCCN1CCN(c2oc(C3CC3)nc2C#N)CC1 | i
SMILES | KDM5B inhibitor
CCc1csc(CNC(=O)c2ccc(N3CCSCC3)nc2)n1 | i
C=CCNC(=O)c1ccccc1Nc1ccccc1 | i
Cc1c(C)c(C)c(S(=O)(=O)Nc2cc(Cl)ccc2C(=O)N(C)C)c(C)c1C | i
Cc1nc(CN2Cc3nc(Nc4ccc(C(F)(F)F)cc4)ccc3OCC2=O)cs1 | 35µM*
CSc1ccc(CN(C)CC(=O)N(C)c2ccccc2C(=O)NCc2ccco2)cc1 | i
CCn1nccc1C(=O)N1CCC(N2C(=O)[C@H](OC)[C@@H]2c2ccncc2)CC1 | i
O=C(COc1ccc(Cl)cc1)N(CCCN1CCOCC1)c1nc2ccccc2s1 | i
Cc1cccc(Nc2ncnc3sccc23)c1C | i
CCNC(=O)N1CCc2nc(OCC)ccc2C1 | i
O=C(COc1cccc(-c2nnc3n2CCCC3)c1)NCc1ccc(F)cc1 | i
COc1ccc(OCC2(C)COc3ccc(C(=O)Nc4ccccc4)cc3N2)cc1 (centres undefined) | 28µM*
CN1CCCN(S(=O)(=O)c2ccc(Cl)s2)c2ccccc21 | i
O=C(N/N=C/c1ccccc1F)C1CC1 | i
Cn1nc(C(=O)N2CCCC(c3nc4ccccc4s3)C2)c2ccccc2c1=O (centres undefined) | i
COc1ccc(Cl)cc1-c1ccc2c(c1)C(=O)N1CCN(C(=O)c3ccco3)C[C@H]1C(=O)N2 | 35µM*
COCCn1cnc2c1c(=O)n(CC(=O)Nc1ccccc1F)c(=O)n2Cc1ccccc1 | i
CCOC(=O)c1cnc2ccc(OC)cc2c1Nc1cccc(Cl)c1 | i
CCOc1ccc(NC(=O)N2CCN(Cc3nc(-c4ccccc4)oc3C)CC2)cc1 | i
O=C(NCCc1noc(-c2cccnc2)n1)NCc1ccccc1 | i
CCC(C)(C)C1CCC(NC(=O)C(=O)Nc2cccc(Cl)c2C)CC1 (centres undefined) | i
Fc1ccc(Cc2nc3nccc(-c4cccs4)n3n2)cc1 | 28µM*
O=C(c1cncc(Br)c1)N1CCCC(Cc2nc(C3CCOCC3)no2)C1 (centres undefined) | 32µM*
O=C(NC(c1ccccc1)C1CC1)c1cc(Cl)nc(Cl)c1 (centres undefined) | i
O=Cc1cc(Br)cc(Cl)c1O | i
CCOc1ccc(-c2cc3c(=O)n(CCNC(=O)c4cccc5[nH]ccc45)ccn3n2)cc1 | 28µM*
SMILES | KDM5B inhibitor
Cc1cc(-c2cc(-c3ccc(F)cc3)nc3c(C)noc23)ccn1 | i
CC(C)(C)c1noc(CN2CCN(c3cccc(F)c3C#N)CC2)n1 | i
O=C(N[C@H]1C[C@H]2C(=O)Nc3ccc(-c4ccsc4)cc3C(=O)N2C1)c1ccccc1 | i
CS(=O)(=O)c1cnc(NC2CCCCCC2)nc1C1CCCNC1 (centres undefined) | i
O=C(Nc1ccccc1O)c1nn(-c2ccccc2)c(=O)c2ccccc12 | i
Cc1cc(Cl)nc(Cl)c1CCCl | i
COCC1CN(C(C)=O)CC12CCN(C(=O)Cc1cccc(F)c1)CC2 (centres undefined) | i
COCc1ccc2c(c1)c(OC(C)(C)C(=O)NCC1CCOCC1)nn2Cc1cccnc1 | i
N#Cc1cccnc1N1CC[C@@H](N2CCC(O)CC2)[C@H](O)C1 | 25µM*
COCCNC(=O)c1cc(-c2ccccc2C(F)(F)F)nc2onc(C3CCCN3)c12 (centres undefined) | i
Cc1ccc(C(=O)C(=O)O)cc1 | i
Fc1ccc(CCNC(=S)Nc2ccc(Nc3ccccc3)cc2)cc1 | i
O=C(C1CCOCC1)N1CC(CNc2ccccc2)C2(C1)CN(c1ccccc1)C2 (centres undefined) | i
CCOCc1cc(C(=O)O)ccc1OC | i
CNC(=S)NNC(=O)c1csc(C)c1 | i
O=C1COc2ccc(-c3csc(Nc4ccccc4)n3)cc2N1 | i
Cn1c(C(C#N)(CC(=O)N2CCCCC2)CC(=O)N2CCCCC2)nc2ccccc21 | i
COCCNc1nc2c(S(=O)(=O)c3ccc(C)c(C)c3)nnn2c2ccccc12 | 79µM*
NCCn1cc(C(=O)NCC(c2cccnc2)N2CCCCC2)nn1 (centres undefined) | i
Cc1ccc(Nc2c3c(nc4ccccc24)CCC3)c(Br)c1 | i
CCOc1ccc(C(C)NC(=O)Cc2cccs2)cc1OCC (centres undefined) | i
CN1CCN(C(=O)c2cn(C)c3ccccc23)C(c2ccccc2)C1 (centres undefined) | i
CN1C[C@@H](NC(=O)c2ccc(C(C)(C)C)cc2)C[C@H]1c1nc(-c2ccc3c(c2)OCO3)no1 | 35µM*
CCCN(C)Cc1ccc2c(c1)OCO2 | i
Cc1cccc(-c2nnc(SCC(=O)Nc3nncs3)n2C)c1 | i
CCCCC(=O)Nc1c(S(=O)(=O)c2ccc(F)cc2)c(C)c(C)n1CCOC | i
C=CCCC(CN1CCCOCC1)Oc1ccc(-c2ccccc2)nn1 (centres undefined) | i
CCc1ccc(CCC(=O)Nc2cccnc2)cc1 | i
Cn1nc(CC(=O)Nc2ccc(Cl)c(Cl)c2)c2ccccc2c1=O | i
O=S1(=O)NCC(O)c2sccc21 (centres undefined) | i
